HTT ATP protect: protects HTT-Q103 PC12 cells, measured by ATP; Potency, µM (doses to about 56.4 µM), for inactives: cytoprotection (ATP increase), hits mostly activators; AID 1471; PC12 HTT-Q103 induced, cytoprotection, ATP luminescence, 40 h; 0.14% of 230,000 active; active = well fitted curve in the direction sought with a large enough effect; inconclusive = small, poorly fitted or top-dose-only effect, or another doubt; inactive = no such curve, though single readings can be large; an effect the other way counts as inactive or inconclusive; also: % of control where 0% means no effect; nearly all actives have a fitted effect of over 45% in size
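ATP quantification (ATPlite) reports survival of PC12 cells in which tebufenozide, 100 nM final, switches on Htt exon 1 with 103 glutamines linked to GFP; compounds are titrated.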
Lamin A splicing: modulators of lamin A splicing; HeLa LMNA splicing GFP/RFP minigene ratio, 48 h; Potency, µM (titrated, usually from 46.1 µM), without a hit: top-dose ratio change, negative = inhibition, actives largely listed as inhibitors; 0.01% of 200,000 active; active = well fitted inhibition curve with a large enough effect in the signal ratio, with a control signal flat, not every such curve was filed as active; inconclusive = small, poorly fitted or top-dose-only effect, or effect the other way, or a change in a side signal; the % refers to the signal ratio; also: % is scaled to controls: 0 for no effect and ±100 for the full control effect
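S3 HeLa stable clones carrying a lamin A-EGFP splicing minigene plus DsRed2 were seeded at 600 cells/well in Opti-MEM with 2% FBS, pin-dosed and incubated 48 h at 37°C. Acumen cytometry (488 nm) gave the GFP/RFP total-intensity ratio.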
HPGD block: blocks human HPGD enzyme activity; 4.3% of 150,000 active; Potency, µM, for inactives: at the top dose activity change, negative = inhibition, hits mostly inhibitors; P15428; purified HPGD, NADH fluorescence kinetic, PGE2 substrate; also: % is scaled to controls: 0 for no effect and ±100 for the full control effect
Target sequence (P15428 whole entry, looked up): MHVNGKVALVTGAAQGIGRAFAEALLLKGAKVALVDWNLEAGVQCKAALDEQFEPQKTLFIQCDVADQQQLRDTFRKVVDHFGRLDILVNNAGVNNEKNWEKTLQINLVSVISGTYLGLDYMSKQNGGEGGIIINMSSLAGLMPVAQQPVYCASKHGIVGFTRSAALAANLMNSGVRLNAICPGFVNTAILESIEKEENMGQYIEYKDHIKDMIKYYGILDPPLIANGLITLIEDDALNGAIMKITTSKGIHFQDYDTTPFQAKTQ
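20 nM HPGD preincubated 15 min at room temperature with compound in 50 mM Tris-HCl pH 8, 0.01% Tween 20. Started with 1 mM NAD+ and 30 uM prostaglandin E2; NADH fluorescence (360/450 nm) read 5 times over 30-s intervals, last minus first.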
HttQ103 aggreg: reduces HttQ103-GFP aggregates in PC12 cells | PC12 HttQ103-GFP aggregates, Acumen cytometry, 40 h | Potency, µM (titrated, usually from 46.1 µM), inactives show at the highest dose activity change, negative = inhibition, most hits filed as inhibitors | 1.1% of 220,000 active | AID 1688; active = well fitted curve in the direction sought with a large enough effect; inconclusive = small, poorly fitted or top-dose-only effect, or another doubt; inactive = no such curve, though single readings can be large; an effect the other way counts as inactive or inconclusive; also: % is scaled to controls: 0 for no effect and ±100 for the full control effect; nearly all actives have a fitted effect of over 60% in size
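Read-out: GFP aggregate count by laser scanning cytometer (488 nm excitation, 500-530 nm emission, 1–25 µm objects >6 SD above background). Cells: PC12, inducible HTTex1-Q103-GFP, 100 nM tebufenozide; compounds titrated.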
ALDH1A1 block: ALDH1A1 (human) enzyme inhibition; Purified ALDH1A1, NADH fluorescence, propionaldehyde substrate; Potency, µM (top dose mostly 75.3 µM), without a hit: top-dose activity, negative = inhibition, most hits filed as inhibitors; 7.3% of 220,000 active;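 also: plate controls were no enzyme wells and a reference inhibitor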
Starred values were filed as active, the others as inactive; ? = inconclusive; nt = not tested or not shown; [ ] = dose if it differs, or a comment. Compounds with a hit are over-represented: about 8.8% of the library has one in this group of screens. Unless noted, calls follow the shape of the dose curve; as a rule, active = well fitted inhibition curve with a large enough effect (not every such curve was filed as active); inconclusive = small, poorly fitted or top-dose-only effect, or another doubt; inactive = no such curve, though single readings can be large or run the other way. Potency is read from the fitted curve at half-maximal effect.

SMILES | HTT ATP protect | Lamin A splicing | HPGD block | HttQ103 aggreg | ALDH1A1 block
CCC(=O)N(CCC(c1ccc(C)cc1)c1ccco1)Cc1ccco1 (stereo unspecified) | 31%[10 µM] | nt | nt | 30%[9.22 µM] | 22µM*
COc1ccc(F)cc1S(=O)(=O)Nc1cccc(C(=O)O)c1 | nt | ? | -4% | -5% | -2%
C=CCOC(=O)C1=C(C)NC(SCC(=O)Nc2ccc(C)c(Cl)c2)=C(C#N)C1c1ccco1 (stereo unspecified) | -16% | -1% | ? | -3% | ?
CCCNC(=O)CN1C(=O)c2cccnc2Sc2ccccc21 | nt | -21%[46 µM] | nt | nt | nt
CCOc1ccc(NC(=O)CSc2nnc(C3CC3)n2C)cc1 | -22%[10 µM] | nt | nt | -8%[9.22 µM] | 6%
O=C(c1ccccc1)c1c[nH]c(C(=O)C(Cl)(Cl)Cl)c1 | -23% | 6%[46 µM] | nt | 21% | 3.5µM*
CCCCC(=O)NC(=S)NNC(=O)CC#N | -9% | 8% | -21% | -4% | 22µM*
COc1cccc(-c2nnc3sc(C4CCCCC4)nn23)c1 | ? | -9% | -28% | 2µM* | ?
Cc1ccc(NC(=O)CN2CCc3ccccc3C2)cc1S(=O)(=O)N(C)C | -18% | -20%[46 µM] | nt | -1% | ?
COc1cccc(CNC(=O)CN2C(=O)CC(c3ccccc3)=Nc3ccccc32)c1 | 5%[10 µM] | nt | nt | -11%[9.22 µM] | 35µM*
COc1ccc(OC)c(CNC(=O)c2cc(=O)[nH]c3ccc(S(=O)(=O)N4CCCCC4C)cc23)c1 (stereo unspecified) | nt | 2%[46 µM] | nt | nt | nt
CCN(CC)C(=O)c1cc2sc3ccccc3c2s1 | -15% | ? | 7.9µM* | -14% | ?
CC(=O)c1c(C)nc(-c2ccc(Cl)cc2)nc1N | nt | nt | nt | -1% | 22µM*
COc1cccc(CNC(=O)CCC2CCCN(C(=O)c3cc(C)on3)C2)c1 (stereo unspecified) | -2%[10 µM] | nt | nt | -3%[9.22 µM] | 2%
COc1cccc(Cn2c(=O)cnc3cnc(OCc4ccccc4)nc32)c1 | 4% | 2% | nt | nt | -2%
CC(C)(C)NC(=O)C1CCN(C(=O)c2ccc(-c3ccccc3)cc2)CC1 | -3% | ? | -13% | -10% | 12%
[O-]/[N+](=C\c1ccncc1)c1ccc(Br)cc1 | -14% | 0% | ? | 2% | 1.1µM*
Clc1ccccc1-c1nn2c(Cn3cnc4ccccc43)nnc2s1 | -25%[0.074 µM] | -6% | 14µM* | -12% | 20µM*
CC(C)Oc1nnnn1-c1ccccc1 | -5% | 7% | -13% | -9% | -1%
Oc1ccc(NCc2cccc(OCc3ccc(F)cc3)c2)cc1 | -9%[10 µM] | ? | nt | 23%[9.22 µM] | ?
Cc1ccc(C(=O)NC(C)c2ccccc2)o1 (stereo unspecified) | -12%[10 µM] | -1% | 22µM* | 4% | ?
C/C(=N\Nc1nc2ccccc2[nH]1)c1ccc(N2CCOCC2)cc1 | -76%[10 µM] | ? | nt | -7% | 2%
CC(=O)C1=C(O)C(=O)N(Cc2ccco2)C1c1ccccc1F (stereo unspecified) | -16% | nt | nt | -12% | 10µM*
O=[N+]([O-])c1ccc(S(=O)(=O)CC2CSc3nc4ccccc4n32)cc1 (stereo unspecified) | nt | ? | 1% | -30% | -12%
CCN(Cc1ccccc1)S(=O)(=O)c1ccc(S(=O)(=O)N(Cc2ccccn2)Cc2ccco2)cc1 | -14% | 8% | -5% | -9% | 13%
SMILES | HTT ATP protect | Lamin A splicing | HPGD block | HttQ103 aggreg | ALDH1A1 block
CCOC(=O)Cn1c(=O)c2c(nc(N3CCOCC3)n2C)n(C)c1=O | 10% | 0% | -7% | ? | 1%
CCC(=O)c1ccc(N2CCC(C)CC2)c(F)c1 | 7%[10 µM] | 7%[46 µM] | nt | 1%[9.22 µM] | 5%
CCOC(=O)C1CCN(S(=O)(=O)c2ccc(OC)c(Cl)c2Cl)CC1 | 18% | 1% | -20% | -1% | 6.3µM*
O=S(=O)(Nc1cccc(-c2ccc(N3CCCC3)nn2)c1)c1ccccc1C(F)(F)F | nt | 10%[46 µM] | nt | nt | nt
COc1ccc(N2CC(NC(=O)C3CCCCC3)CC2=O)cc1 (stereo unspecified) | nt | 9%[46 µM] | nt | nt | nt
CCOC(=O)C1CC(C)=C(C)CC1C(=O)O (stereo unspecified) | 7%[10 µM] | nt | nt | 2%[9.22 µM] | nt
COc1cc(/C=C2\SC(=S)N(c3cccnc3)C2=O)ccc1O | 2%[10 µM] | nt | nt | 5%[9.22 µM] | nt
CCn1nnnc1SCC(=O)Nc1nc(-c2cccs2)cs1 | 11%[10 µM] | -10% | -18% | 17% | 3.2µM*
CNNC(=S)Nc1cccc(C(F)(F)F)c1 | 17%[10 µM] | nt | nt | -3%[9.22 µM] | -1%
